# Assay results taken from PubChem BioAssay (EPA / NIEHS).
# The source made the active and inactive calls. The calls were made as follows: active = hit-call score of the fitted dose curve at least 0.9, where 1 is the maximum; inactive = score below 0.9.
# Legend:
# Details in all cases: mRNA level, 48 h; actives raise or lower the signal
# [1] = read-out: Cytochrome P450 (CYP24A1), CYP24A1 (gene 1591); assay: LTEA_HepaRG_CYP24A1: Life Technologies and Expression Analysis (LTEA) Assay for Cytochrome P450 (CYP24A1) using HepaRG (AID 2283478)
# Procedure, shortened: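 HepaRG cells plated 48 h, then exposed in duplicate in serum-free induction medium for 48 h to 8-point half-log series from 100 uM in 0.5% DMSO. CYP24A1 mRNA by Fluidigm qRT-PCR, normalized to ACTB, GAPDH, POLR2A; bidirectional fit versus DMSO.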
# [2] = read-out: Cytochrome P450 (CYP1A2), CYP1A2 (gene 1544); assay: LTEA_HepaRG_CYP1A2: Life Technologies and Expression Analysis (LTEA) Assay for Cytochrome P450 (CYP1A2) using HepaRG (AID 2283479)
# Procedure, shortened: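 Differentiated human HepaRG cells in serum-free induction medium exposed 48 hours in duplicate to 8 half-log concentrations from 100 uM, 0.5% DMSO. CYP1A2 mRNA quantified by qRT-PCR, normalized to ACTB, GAPDH and POLR2A; bidirectional fitting versus DMSO.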
# [3] = read-out: cysteine-aspartic acid protease (CASP8), CASP8 (gene 841); assay: LTEA_HepaRG_CASP8: Life Technologies and Expression Analysis (LTEA) Assay for cysteine-aspartic acid protease (CASP8) using HepaRG (AID 2283480)
# Procedure, shortened: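 CASP8 transcript measured by TaqMan qRT-PCR with ACTB/GAPDH/POLR2A normalization, after 48 h chemical exposure of HepaRG cells in serum-free induction medium. Eight concentrations, top 100 uM, half-log steps, 0.5% DMSO vehicle; fits in both directions versus DMSO.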
# [4] = read-out: Cytochrome P450 (CYP2B6), CYP2B6 (gene 1555); assay: LTEA_HepaRG_CYP2B6: Life Technologies and Expression Analysis (LTEA) Assay for Cytochrome P450 (CYP2B6) using HepaRG (AID 2283481)
# Procedure, shortened: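 Differentiated human HepaRG cells in serum-free induction medium, dosed in duplicate for 48 h over 8 half-log concentrations topping at 100 uM (0.5% DMSO). CYP2B6 mRNA measured by TaqMan qRT-PCR, normalized to ACTB, GAPDH, POLR2A; bidirectional fit versus DMSO.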
# CYP2C8 (gene 1558) = assay: LTEA_HepaRG_CYP2C8: Life Technologies and Expression Analysis (LTEA) Assay for CYP2C8 using HepaRG (AID 2283483)
# Procedure, shortened: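 CYP2C8 expression measured by TaqMan qRT-PCR and normalized to three housekeeping genes. HepaRG cultures were treated for 48 h with an eight-point half-log series topping at 100 uM, vehicle 0.5% DMSO, duplicates; fitted both directions against DMSO.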
# CYP2C9 (gene 1559) = assay: LTEA_HepaRG_CYP2C9: Life Technologies and Expression Analysis (LTEA) Assay for CYP2C9 using HepaRG (AID 2283484)
# Procedure, shortened: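 CYP2C9 transcript level, quantified by TaqMan qRT-PCR against three housekeeping genes, was fitted bidirectionally relative to 0.5% DMSO. HepaRG cultures were treated 48 h, in duplicate, at eight half-log concentrations topping at 100 uM.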
# CYP2E1 (gene 1571) = assay: LTEA_HepaRG_CYP2E1: Life Technologies and Expression Analysis (LTEA) Assay for CYP2E1 using HepaRG (AID 2283485)
# Procedure, shortened: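 Assay uses 48 h exposure of HepaRG hepatic cells, eight concentrations to 100 uM. Expression of CYP2E1 is quantified by TaqMan qRT-PCR with ACTB, GAPDH and POLR2A normalization; curves fitted in both directions relative to vehicle.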
# CYP4A11 (gene 1579) = assay: LTEA_HepaRG_CYP4A11: Life Technologies and Expression Analysis (LTEA) Assay for CYP4A11 using HepaRG (AID 2283486)
# Procedure, shortened: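 Differentiated HepaRG cells, 48 h after plating, exposed in duplicate for 48 h to 8 half-log concentrations up to 100 uM in 0.5% DMSO in serum-free induction medium. CYP4A11 mRNA measured by TaqMan qRT-PCR, normalized to ACTB, GAPDH and POLR2A.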
Structure (SMILES),outcome [1],outcome [2],outcome [3],outcome [4],outcome (CYP2C8 (gene 1558)),outcome (CYP2C9 (gene 1559)),outcome (CYP2E1 (gene 1571)),outcome (CYP4A11 (gene 1579)),AC50 [2],AC50 [4],AC50 (CYP2E1 (gene 1571)),AC50 (CYP4A11 (gene 1579)),AC50 (CYP2C8 (gene 1558))
CCC(C)(C)c1ccc(O)cc1,inactive,inactive,inactive,inactive,inactive,inactive,inactive,inactive,,,,,
c1ccc(OP(Oc2ccccc2)Oc2ccccc2)cc1,inactive,inactive,inactive,inactive,inactive,inactive,inactive,inactive,,,,,
O=C(O)C(Cl)Cl,inactive,inactive,inactive,inactive,inactive,inactive,inactive,inactive,,,,,
Nc1cc2c3c(c1)C(c1ccccc1)=N[C@@H](NC(=O)c1cccnc1)C(=O)N3CC2,inactive,,inactive,,inactive,inactive,,,50 µM (active),3.51 µM (active),12.2 µM (active),50 µM (active),
COCCOCCO,inactive,inactive,inactive,,inactive,inactive,inactive,inactive,,1.15 µM (active),,,
ClC(Cl)c1ccccc1,inactive,inactive,inactive,,inactive,inactive,inactive,inactive,,22.8 µM (active),,,
O=[N+]([O-])c1ccccc1,inactive,inactive,inactive,inactive,inactive,inactive,inactive,inactive,,,,,
CCOC(=O)c1ccccc1C(=O)OCC,inactive,,inactive,inactive,inactive,inactive,inactive,inactive,83 µM (active),,,,
CN(C)C(=O)Cl,inactive,inactive,inactive,inactive,inactive,inactive,inactive,inactive,,,,,
Nc1ccc2ccccc2c1,inactive,,inactive,,inactive,inactive,,inactive,33.1 µM (active),13 µM (active),33.8 µM (active),,
CC(Cl)(Cl)C(=O)O,,inactive,inactive,inactive,inactive,inactive,inactive,inactive,,,,,
CCCCN(CCCC)SN(C)C(=O)Oc1cccc2c1OC(C)(C)C2,inactive,inactive,inactive,,inactive,inactive,,inactive,,6.66 µM (active),41.5 µM (active),,
OCC1CO1 (stereo not drawn),inactive,inactive,inactive,inactive,inactive,inactive,inactive,inactive,,,,,
CCOP(=S)(OCC)SCSCC,inactive,inactive,inactive,,inactive,inactive,inactive,inactive,,4.47 µM (active),,,
CC(C)(C)OOC(C)(C)C,inactive,inactive,inactive,inactive,inactive,inactive,inactive,inactive,,,,,
ClC1=C(Cl)C2(Cl)C3C(Cl)C(Cl)CC3C1(Cl)C2(Cl)Cl (stereo not drawn),inactive,inactive,inactive,,,inactive,,,,0.994 µM (active),27.7 µM (active),24.6 µM (active),2.17 µM (active)
CCNc1nc(Cl)nc(NC(C)(C)C)n1,inactive,,inactive,,,inactive,,,32.1 µM (active),1.01 µM (active),26.6 µM (active),9.92 µM (active),2.37 µM (active)
ClC(Cl)(Cl)c1ccccc1,inactive,inactive,inactive,inactive,inactive,inactive,inactive,inactive,,,,,
CCOP(=S)(Oc1ccc([N+](=O)[O-])cc1)c1ccccc1 (stereo not drawn),inactive,,inactive,,,inactive,,,24.2 µM (active),1.05 µM (active),37.3 µM (active),10.8 µM (active),2.42 µM (active)
Cc1ccc(O)cc1C,,,inactive,,,,,,,,,,
Nc1ccc(Cl)cc1,inactive,,inactive,inactive,inactive,inactive,inactive,inactive,33.4 µM (active),,,,
CCOc1ccc(C(C)(C)COCc2cccc(Oc3ccccc3)c2)cc1,inactive,,inactive,,,inactive,,,28 µM (active),0.63 µM (active),26 µM (active),61.5 µM (active),3.05 µM (active)
